Compound activity from PubChem.
AmpC inh no detg = blocks E. coli AmpC beta-lactamase in detergent-free assay; AmpC nitrocefin hydrolysis, absorbance 480 nm, 0.0001% Triton; Potency, µM (highest dose often 57.1 µM), hits mostly inhibitors; 330,000 compounds, 0.52% hits; AID 485341; also: nearly all actives have a fitted effect of over 20% in size
Target sequence (P00811 whole entry, looked up): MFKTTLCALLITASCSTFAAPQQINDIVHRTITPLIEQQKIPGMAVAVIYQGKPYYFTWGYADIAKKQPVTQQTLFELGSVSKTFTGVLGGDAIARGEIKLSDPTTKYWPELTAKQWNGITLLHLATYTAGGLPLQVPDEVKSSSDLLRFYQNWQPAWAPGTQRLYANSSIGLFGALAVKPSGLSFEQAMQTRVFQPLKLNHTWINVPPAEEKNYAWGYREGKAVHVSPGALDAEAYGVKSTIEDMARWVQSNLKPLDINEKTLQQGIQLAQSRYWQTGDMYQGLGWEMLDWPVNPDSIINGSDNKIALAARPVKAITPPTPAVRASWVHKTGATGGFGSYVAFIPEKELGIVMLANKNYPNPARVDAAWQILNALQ
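AmpC (5.3 nM in the dispensed reagent) in 20 mM phosphate pH 7.0 with 0.01% (detergent screen) or 0.0001% Triton X-100 was preincubated with compounds for 15 min at room temperature. Nitrocefin was then added from an 800 uM solution, and hydrolysis was followed at 480 nm.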
Cycloheximide cs = counter-screen hit for Shiga toxin inhibitors, cycloheximide; cell reporter, cycloheximide protein synthesis inhibition counterscreen; max response, %; 300,000 compounds, 12% hits; AID 2314; in the data active = max response mostly above about 13%, no sharp cut-off; inactive = mostly below about 14%; also: read at 38.3 µM for the half of the compounds with a filed dose
NS1 inh = blocks influenza NS1 protein function; 270,000 compounds, 0.4% hits; AID 2326; Potency, µM (doses to about 46.1 µM); calls by dose curve; also: actives are rising curves; nearly all actives have a fitted effect of over 50% in size
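S. cerevisiae expressing influenza A NS1, grown in glucose, washed, then diluted 1:100 into pH 6.0 -URA galactose medium with 23 nl compound. Growth recovery read as OD600; NS1-free strain serves as control.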
AmpC detergent = blocks E. coli AmpC beta-lactamase in detergent assay. AmpC hydrolysis of nitrocefin, absorbance 480 nm, 0.01% Triton. Potency, µM (doses to about 114 µM), hits mostly inhibitors. 370,000 compounds, 0.041% hits; also: nearly all actives have a fitted effect of over 25% in size
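20 mM phosphate pH 7.0 + 0.01% (detergent screen) or 0.0001% Triton X-100; 5.3 nM AmpC reagent; cpd preinc 15 min RT; nitrocefin (800 uM stock) to start; A480 q20 s × 4 min; Activity was normalised to no-enzyme and no-compound control wells.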
Shiga toxin inh = Shiga toxin inhibition; AID 2315; inhibition, % at 38.7 µM; Vero cells, Shiga toxin protein synthesis inhibition reporter; 290,000 compounds, 9.2% hits; in the data active = inhibition mostly above about 28%, no sharp cut-off; inactive = mostly below about 43%
Numbers stand for hits; i = inactive; ? = inconclusive; nt = not tested or not shown; [ ] = dose if it differs, or a comment. Only a selection was taken, and hits are over-represented in it overall. Unless noted, calls follow the shape of the dose curve; as a rule, active = well fitted curve in the direction sought with a large enough effect; inconclusive = small, poorly fitted or top-dose-only effect, or another doubt; inactive = no such curve, though single readings can be large; an effect the other way counts as inactive or inconclusive.

SMILES	AmpC inh no detg	Cycloheximide cs	NS1 inh	AmpC detergent	Shiga toxin inh
CCC(=O)Nc1cccc(-n2nnnc2SCC(=O)N2CCCCC2)c1	i	18	i	i	i
C[C@@H]1CCCN(C[C@@H](O)CN2CCCc3ccccc32)C1	nt	nt	i	nt	nt
CC(C)NC(=O)c1nc2ccccc2s1	i	24	i	i	30
Cc1c(C(=O)NCc2ccccc2Br)oc2c1-c1[nH]ncc1CC2	nt	nt	nt	i	nt
COc1ccc(C(=O)O/N=C(/c2ccccc2)c2ccncc2)cc1	i	42	nt	i	61
Cc1ccc(CNC(=O)c2c(C)oc3ncnc(N4CCOCC4)c23)cc1	nt	nt	nt	i	nt
NNC(=O)c1ccc(O)cc1O	i	30	i	i	76
O=C(COC(=O)c1ccccc1F)NC1CC1	i	nt	nt	?	nt
CCCCOC(=O)NC(NCC(O)c1ccccc1)(C(F)(F)F)C(F)(F)F (stereo unspecified)	i	i	i	?	i
Cc1ccnc(N2CCC(C(=O)NNC(=O)COc3cccc4ccccc34)CC2)n1	i	i	i	i	i
CN(C)c1ccc(C(=O)n2nnc3ccccc32)cc1	i	57	i	?	116
Cn1c(=O)n(C)c2cc(NC(=O)Cc3ccccc3[N+](=O)[O-])ccc21	i	i	i	i	i
O=C(NNC(=O)c1ccccc1OCc1ccccc1Cl)c1csc(N2CCOCC2)n1	i	10	i	?	i
COC(=O)Cn1c(=NC(=O)c2sc3ccccc3c2Cl)sc2cc(S(N)(=O)=O)ccc21	i	i	i	i	i
CCN1C(=O)C(=O)N(CC(=O)c2cc(C)n(C3CC3)c2C)C1=O	i	nt	nt	i	nt
Cc1ccccc1NC(=O)C1CCC(CNS(=O)(=O)c2ccc3c(c2)C(C)(C)C(=O)N3C)CC1 (stereo unspecified)	nt	nt	nt	i	nt
CN(CCC1CCOCC1)C(=O)c1cc(COc2c(F)cccc2F)on1	i	27	i	i	i
CSc1ccccc1OCc1cc(C(=O)NC(C)c2cnn(C)c2)no1 (stereo unspecified)	i	i	i	i	i
Cc1ccc(S(=O)(=O)/C=C2\NC(=O)CS2)cc1	i	i	?	i	i
O=C(CN1CCN(c2ccccc2O)CC1)NCCCc1ccccc1	i	i	nt	i	i
Cc1cccc(Oc2ncnc3oc(-c4ccccc4)cc23)c1C	i	i	i	i	i
COc1ccc(CCNC(=O)C2CC(c3cccc([N+](=O)[O-])c3)=NO2)cc1 (stereo unspecified)	i	47	i	i	160
CN(C(=O)CSc1cccc[n+]1[O-])c1ccccc1	i	nt	nt	nt	nt
COc1ccc(CCNC(=O)NC2CCCCC2)cc1OC	i	i	i	i	i
NS(=O)(=O)c1cccc(NC(=O)CSc2nc3nc(-c4cccs4)cc(C(F)(F)F)c3c(=O)[nH]2)c1	16µM	i	i	i	i
SMILES	AmpC inh no detg	Cycloheximide cs	NS1 inh	AmpC detergent	Shiga toxin inh
CCn1ncc(/C=N\NC(=O)c2csc3ccccc23)c1C	i	i	i	?	53.3
COc1ccc(OCc2cc(C(=O)NC3CCOC(C)(C)C3)no2)c2ccccc12 (stereo unspecified)	i	96	i	i	103
CC(=O)Cc1nsc(NC(=O)c2cccc(F)c2)n1	i	40.7	nt	i	71.6
COc1cc(C=O)ccc1OC(=O)c1ccncc1	i	i	i	i	i
CCCNS(=O)(=O)c1ccc(NC(=O)c2cccnc2)cc1	i	i	i	i	i
O=[N+]([O-])c1ccccc1/C=C/C=N/N1CCCCC1	i	66	i	i	63
CCOC(=O)c1cccc(NC(=O)c2cc3ccccc3o2)c1	i	49	i	i	57
Cc1cc(-c2csc(NC(=O)c3cc4ccccc4o3)n2)c(C)n1C	i	32	i	i	40
Cc1cccn2cc(-c3ccc(Cl)cc3)nc12	i	44.8	i	i	62.0
CCC(C)NC(=O)c1ccc(CSCc2cccc(F)c2)o1 (stereo unspecified)	i	25	i	?	i
Cc1ccc(-n2c(CSc3nc(C)cc(C)n3)nnc2SCC(=O)NCc2ccco2)cc1	i	i	i	i	i
O=C(N/N=C/c1c(O)n(Cc2ccc(F)cc2)c(=O)[nH]c1=O)c1ccccc1	i	29	i	i	89
CCOc1ccc(C(=O)Nc2ccc3nc(N4CCN(CC)CC4)cc(C)c3c2)cc1	i	i	i	i	i
O=[N+]([O-])c1ccccc1/C=C/C=N/Nc1nc(N2CCCCC2)nc(N2CCCCC2)n1	i	i	i	i	i
C=CCn1c(=NC(=O)C2CC2)sc2cc(NC(C)=O)ccc21	i	27.7	i	i	i
Cc1ccc2nc(NC(=O)C3CCCN(S(=O)(=O)c4cccc5nsnc45)C3)sc2c1 (stereo unspecified)	i	24.7	i	i	i
Cc1cc(N2CCCC2)nc(SCC(=O)c2ccccc2)n1	i	i	i	?	i
CCOc1ccc(NC(=O)c2cccc(OC(=S)N3CCC(C)CC3)c2)cc1	i	17.1	?	i	i
O=C(Nc1ccccc1C(F)(F)F)c1cc(-c2ccccc2O)on1	i	37	i	i	83
CCS(=O)(=O)c1ccc2oc(Nc3cccc(OC)c3)nc2c1	i	19.9	nt	i	i
CC(=O)Oc1ccc(N2C(=O)[C@@H]3[C@H](C2=O)[C@H]2c4ccccc4C=NN2[C@@H]3C(C)=O)cc1	i	i	i	i	i
COc1ccc2cc3c(N)c(C(=O)N4CCCC4)sc3nc2c1	i	69	i	i	101
CCCOc1ccc(C2C(=O)N(C3CCCCCC3)CC(=O)N2C(C)C)cc1OC (stereo unspecified)	nt	nt	nt	i	nt
COc1cccc(CNC(=O)CCc2nnc(C3CCCCC3)o2)c1	i	i	i	i	i
CC(=O)N1N=C2c3ccccc3CCC2C1c1ccc(F)cc1 (stereo unspecified)	i	i	i	?	i
SMILES	AmpC inh no detg	Cycloheximide cs	NS1 inh	AmpC detergent	Shiga toxin inh
Cc1ccc(C(=O)NCCN2CCOCC2)cc1	i	13	i	i	i
Cc1ccc(N=c2c([N+](=O)[O-])nn(-c3ccccc3)n2O)c(C)c1	i	32	i	i	98
CC(C)CNC(=S)N1CCC(c2nc(-c3ccc(F)cc3)no2)CC1	i	i	i	i	i
CC(=O)c1cccc(NC(=O)CNC(=O)c2sc3ccccc3c2Cl)c1	i	nt	nt	i	nt
COc1cc(Cl)ccc1OCc1cc(C(=O)N(C)C2CC(C)(C)NC(C)(C)C2)no1	i	i	i	i	i
CCOc1ccc2nc(NC(=O)NC3CCCCC3)sc2c1	i	i	i	i	i
O=C(CN1C(=O)NC2(CCOc3ccccc32)C1=O)NCc1ccccc1 (stereo unspecified)	i	nt	nt	nt	nt
Cc1nc(C)c(NC(=O)N2CCc3ccccc32)cc1NC(=O)N1CCc2ccccc21	i	i	i	?	i
COc1ccc(NCC(=O)N/N=C2\CCc3ccccc32)cc1	i[11.4 µM]	29.4	nt	?	66.3
Cc1ccc2nc(N/C(=N/S(=O)(=O)c3cccs3)c3ccccc3Cl)sc2c1	13µM	i	nt	i	i
Cc1cc(C(=O)CN2C(=O)c3cccc(N)c3C2=O)c(C)n1Cc1cccs1	i	34	i	i	84
Cn1nc([N+](=O)[O-])nc1N1CCOCC1	i	i	i	i	i
CCCNC(=O)C1CCC(Cn2c(=O)c3sccc3n(CC(=O)N3CCCC(C)C3)c2=O)CC1 (stereo unspecified)	nt	nt	nt	i	nt
N#CCSc1nccc(/C=C/c2ccccc2)n1	i	42	nt	i	40
COc1cccc(C2CCCCN2Cc2nc(-c3ccc(C)o3)oc2C)c1 (stereo unspecified)	i	31	i	i	79
CCCn1c(-c2cc(OC)c(OC)c(OC)c2)nc2nc3ccccc3nc21	i	i	i	?	i
CC(C)(C)n1ncc2c(=O)n(Cc3cccc(Cl)c3)cnc21	i	33	nt	i	46
